# Laboratory results from PubChem BioAssay (NCATS).
# Results filed as inconclusive are left out. A number with no mark means an inactive call. The source made the active and inactive calls. The call rests on the fitted dose curve; in most records, active means well fitted cell-killing curve with a large enough effect; inconclusive means small, poorly fitted or top-dose-only effect, or effect the other way; inactive means no such curve, though single readings can be large or run the other way.
# How the values were obtained:
# [1] = Quantitative High-Throughput drug screen in 47 multiple myeloma cell lines against the NCATS MIPE library collection: OCIMY1_PLB cell viability assay (AID 1918979); further: nearly all actives have a fitted effect of over 35% in size;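 on viability: 100% = DMSO-only wells and 0% = cell-free media-only wells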
# Outline: (§1)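 ATP-based luminescence (CellTiter-Glo, 5 min RT incubation) quantified surviving cells following two days' treatment with MIPE 4.0 agents at 37 °C, 5% CO2.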
# [2] = Quantitative High-Throughput drug screen in 47 multiple myeloma cell lines against the NCATS MIPE library collection: MM1R_ATCC cell viability assay (AID 1918981); further: nearly all actives have a fitted effect of over 35% in size
# Outline: as §1
# [3] = Quantitative High-Throughput drug screen in 47 multiple myeloma cell lines against the NCATS MIPE library collection: LP1_DSMZ cell viability assay (AID 1918982); further: nearly all actives have a fitted effect of over 35% in size
# Outline: as §1
# [4] = Quantitative High-Throughput drug screen in 47 multiple myeloma cell lines against the NCATS MIPE library collection: KMS28PE_JCRB cell viability assay (AID 1918983); further: nearly all actives have a fitted effect of over 35% in size
# Outline: as §1
# [5] = Quantitative High-Throughput drug screen in 47 multiple myeloma cell lines against the NCATS MIPE library collection: L363_DSMZ cell viability assay (AID 1918984); further: nearly all actives have a fitted effect of over 40% in size
# Outline: as §1
# [6] = Quantitative High-Throughput drug screen in 47 multiple myeloma cell lines against the NCATS MIPE library collection: OCIMY5_PLB cell viability assay (AID 1918988); further: nearly all actives have a fitted effect of over 65% in size
# Outline: as §1
# [7] = Quantitative High-Throughput drug screen in 47 multiple myeloma cell lines against the NCATS MIPE library collection: OPM1_PLB cell viability assay (AID 1918989); further: nearly all actives have a fitted effect of over 40% in size
# Outline: as §1
# [8] = Quantitative High-Throughput drug screen in 47 multiple myeloma cell lines against the NCATS MIPE library collection: SKMM1_PLB cell viability assay (AID 1919863); settings: SKMM1 myeloma viability, CellTiter-Glo ATP, 48 h; viability: stronger effect = lower value; further: nearly all actives have a fitted effect of over 35% in size
# Outline: as §1
# [9] = Quantitative High-Throughput drug screen in 47 multiple myeloma cell lines against the NCATS MIPE library collection: XG6_PLB cell viability assay (AID 1919865); further: nearly all actives have a fitted effect of over 40% in size
# Outline: as §1
# [10] = Quantitative High-Throughput drug screen in 47 multiple myeloma cell lines against the NCATS MIPE library collection: XG1_PLB cell viability assay (AID 1919866); further: nearly all actives have a fitted effect of over 35% in size
# Outline: as §1
# [11] = Quantitative High-Throughput drug screen in 47 multiple myeloma cell lines against the NCATS MIPE library collection: VP6_DJ cell viability assay (AID 1919867); further: nearly all actives have a fitted effect of over 40% in size;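 on viability (% of DMSO): 100% = DMSO-only wells and 0% = wells with media alone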
# Outline: as §1
# [12] = Quantitative High-Throughput drug screen in 47 multiple myeloma cell lines against the NCATS MIPE library collection: PE2_PLB cell viability assay (AID 1919869); further: nearly all actives have a fitted effect of over 35% in size
# Outline: as §1
# [13] = Quantitative High-Throughput drug screen in 47 multiple myeloma cell lines against the NCATS MIPE library collection: RPMI8226_ATCC cell viability assay (AID 1919871); further: nearly all actives have a fitted effect of over 30% in size
# Outline: as §1
# [14] = Quantitative High-Throughput drug screen in 47 multiple myeloma cell lines against the NCATS MIPE library collection: OPM2_DSMZ cell viability assay (AID 1919872); further: nearly all actives have a fitted effect of over 30% in size
# Outline: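 Primary qHTS used for cherry-picking: cells at 500/well, library compounds for 48 h (37C, 5% CO2), luminescent ATP assay.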
# [15] = Quantitative High-Throughput drug screen in 47 multiple myeloma cell lines against the NCATS MIPE library collection: MM1S_ATCC cell viability assay (AID 1918980); further: nearly all actives have a fitted effect of over 45% in size
# Outline: as §1
# [16] = Quantitative High-Throughput drug screen in 47 multiple myeloma cell lines against the NCATS MIPE library collection: OCIMY7_PLB cell viability assay (AID 1918987); settings: OCI-MY7 myeloma viability, CellTiter-Glo ATP, 48 h; viability (% of DMSO): at 45.8 µM (top of the series); further: nearly all actives have a fitted effect of over 65% in size
# Outline: as §1
# [17] = Quantitative High-Throughput drug screen in 47 multiple myeloma cell lines against the NCATS MIPE library collection: U266_ATCC cell viability assay (AID 1919864); further: nearly all actives have a fitted effect of over 35% in size;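 on viability (% of DMSO control): 0% = media-only wells without cells and 100% = DMSO-only wells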
# Outline: as §1
# [18] = Quantitative High-Throughput drug screen in 47 multiple myeloma cell lines against the NCATS MIPE library collection: KMS34_JCRB cell viability assay (AID 1918985); further: nearly all actives have a fitted effect of over 40% in size
# Outline: as §1
# [19] = Quantitative High-Throughput drug screen in 47 multiple myeloma cell lines against the NCATS MIPE library collection: PCM6_Riken cell viability assay (AID 1919870); further: nearly all actives have a fitted effect of over 30% in size
# Outline: as §1
# [20] = Quantitative High-Throughput drug screen in 47 multiple myeloma cell lines against the NCATS MIPE library collection: UTMC2_PLB cell viability assay (AID 1919868); settings: CellTiter-Glo ATP luminescence, 48 h; viability (% of DMSO control): at 45.8 µM (top of the series); further: nearly all actives have a fitted effect of over 55% in size;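 on viability (% of DMSO control): 100% = DMSO-only wells and 0% = media-only wells without cells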
# Outline: as §1
# Potency means the concentration at half of the fitted maximal effect.
structure (smiles),measurement,setting,value
CC(C)(C)[N+]([O-])=Cc1ccc(S(=O)(=O)O)cc1S(=O)(=O)O,Potency,[1],inactive
same,Potency,[2],inactive
same,Potency,[3],inactive
same,Potency,[4],inactive
same,Potency,[5],inactive
same,Potency,[6],inactive
same,Potency,[7],inactive
same,viability,[8],115%
same,Potency,[9],inactive
same,Potency,[10],inactive
same,Potency,[11],inactive
same,Potency,[12],inactive
same,Potency,[13],inactive
same,Potency,[14],inactive
CC(O)(C#Cc1ccc2c(c1)N(c1nc(N)ncc1Cl)CC2)c1nccs1 (stereo not given),Potency,[1],14800 nM (active)
same,Potency,[15],11800 nM (active)
same,Potency,[5],16600 nM (active)
same,Potency,[16],2640 nM (active)
same,Potency,[6],20900 nM (active)
same,Potency,[7],14800 nM (active)
same,Potency,[17],16600 nM (active)
same,Potency,[9],4180 nM (active)
same,Potency,[10],4690 nM (active)
same,Potency,[11],5260 nM (active)
same,Potency,[12],8330 nM (active)
Cn1cc(-c2ccc3ncc(Cc4ccc5ncccc5c4)n3n2)cn1,Potency,[1],inactive
same,Potency,[15],inactive
same,Potency,[4],inactive
same,Potency,[18],inactive
same,Potency,[7],inactive
same,Potency,[8],2090 nM (active)
same,Potency,[19],13200 nM (active)
same,Potency,[13],inactive
same,Potency,[14],inactive
COc1cc2c(cc1O)CCC1C2CC[C@@]2(C)C1CC[C@@H]2O (stereo not given in full),Potency,[1],3320 nM (active)
same,Potency,[15],4690 nM (active)
same,Potency,[18],2090 nM (active)
same,Potency,[16],469 nM (active)
same,Potency,[6],1180 nM (active)
same,Potency,[7],5260 nM (active)
same,Potency,[8],833 nM (active)
same,Potency,[17],13200 nM (active)
same,Potency,[11],2640 nM (active)
same,Potency,[20],935 nM (active)
same,Potency,[12],3720 nM (active)
same,Potency,[14],3720 nM (active)
CCCCCCCCCCCCc1ccc(S(=O)(=O)Nc2nncs2)cc1,Potency,[1],inactive
same,Potency,[2],18700 nM (active)
same,Potency,[3],inactive
same,Potency,[4],inactive
same,Potency,[5],inactive
same,Potency,[18],inactive
same,Potency,[6],inactive
same,Potency,[7],inactive
same,Potency,[17],inactive
same,Potency,[9],inactive
same,Potency,[11],inactive
same,Potency,[20],inactive
same,Potency,[12],8330 nM (active)
same,Potency,[19],inactive
C=CC(=O)N1CCc2ccc(-n3c(=O)ccc4cnc5ccc(-c6cnn(C)c6)cc5c43)cc21,Potency,[1],1870 nM (active)
same,Potency,[15],2640 nM (active)
same,Potency,[4],4690 nM (active)
same,Potency,[5],833 nM (active)
same,Potency,[18],935 nM (active)
same,Potency,[16],833 nM (active)
same,Potency,[6],3320 nM (active)
same,Potency,[7],833 nM (active)
same,Potency,[8],1320 nM (active)
same,Potency,[17],3320 nM (active)
same,Potency,[9],2960 nM (active)
same,Potency,[10],1320 nM (active)
same,Potency,[20],1050 nM (active)
same,Potency,[12],1660 nM (active)
same,Potency,[19],1660 nM (active)
same,Potency,[13],1050 nM (active)
same,Potency,[14],2350 nM (active)
Cn1cnc(=N)c2[nH]cnc21,Potency,[1],743 nM (active)
same,Potency,[2],93.5 nM (active)
same,Potency,[3],166 nM (active)
same,Potency,[4],105 nM (active)
same,Potency,[5],132 nM (active)
same,Potency,[18],132 nM (active)
same,Potency,[16],66.2 nM (active)
same,Potency,[6],132 nM (active)
same,Potency,[7],66.2 nM (active)
same,Potency,[8],209 nM (active)
same,Potency,[17],235 nM (active)
same,Potency,[10],166 nM (active)
same,Potency,[11],66.2 nM (active)
same,Potency,[12],332 nM (active)
same,Potency,[19],235 nM (active)
same,Potency,[13],264 nM (active)
Nc1ccc(C(=O)Nc2cccc(-c3nc(N4CCOCC4)c4oc5ncccc5c4n3)c2)cn1,Potency,[1],16600 nM (active)
same,Potency,[15],23500 nM (active)
same,Potency,[4],26400 nM (active)
same,Potency,[5],1180 nM (active)
same,Potency,[18],7430 nM (active)
same,Potency,[16],3320 nM (active)
same,Potency,[6],5900 nM (active)
same,Potency,[7],1480 nM (active)
same,Potency,[8],23500 nM (active)
same,Potency,[17],20900 nM (active)
same,Potency,[9],2960 nM (active)
same,Potency,[10],5900 nM (active)
same,Potency,[11],4180 nM (active)
same,Potency,[20],3320 nM (active)
same,Potency,[12],2090 nM (active)
same,Potency,[19],5900 nM (active)
same,Potency,[14],5260 nM (active)
O=[N+]([O-])c1cn2c(n1)OC[C@@H](OCc1ccc(OC(F)(F)F)cc1)C2,Potency,[1],inactive
same,Potency,[15],2640 nM (active)
same,Potency,[3],inactive
same,Potency,[18],inactive
same,Potency,[7],inactive
same,Potency,[17],18700 nM (active)
same,Potency,[9],inactive
same,Potency,[19],inactive
same,Potency,[13],inactive
same,Potency,[14],inactive
CC[C@H]1OC(=O)[C@H](C)[C@@H](O[C@H]2C[C@@](C)(OC)[C@@H](O)[C@H](C)O2)[C@H](C)[C@@H](O[C@@H]2O[C@@H](C)C[C@H](N(C)C)[C@@H]2O)[C@](C)(O)C[C@@H](C)C(=O)[C@H](C)[C@@H](O)[C@]1(C)O,Potency,[1],inactive
same,Potency,[15],inactive
same,Potency,[3],inactive
same,Potency,[5],inactive
same,Potency,[6],inactive
same,Potency,[7],inactive
same,Potency,[10],4180 nM (active)
same,Potency,[11],inactive
same,Potency,[19],inactive
same,Potency,[13],inactive
CC(C)C[C@H](NC(=O)CNC(=O)c1cc(Cl)ccc1Cl)B1OC(=O)CC(CC(=O)O)(C(=O)O)O1 (stereo not given in full),Potency,[1],59 nM (active)
same,Potency,[15],41.8 nM (active)
same,Potency,[4],52.6 nM (active)
same,Potency,[5],83.3 nM (active)
same,Potency,[18],46.9 nM (active)
same,Potency,[16],29.6 nM (active)
same,Potency,[7],37.2 nM (active)
same,Potency,[8],209 nM (active)
same,Potency,[17],52.6 nM (active)
same,Potency,[9],26.4 nM (active)
same,Potency,[10],41.8 nM (active)
same,Potency,[11],29.6 nM (active)
same,Potency,[20],526 nM (active)
same,Potency,[12],29.6 nM (active)
same,Potency,[19],46.9 nM (active)
same,Potency,[13],118 nM (active)
NC1=N[C@H]2[C@H](CS[C@H]2CCCCC(=O)O)N1,Potency,[1],inactive
same,Potency,[15],inactive
same,Potency,[3],inactive
same,Potency,[5],inactive
same,Potency,[18],inactive
same,Potency,[6],inactive
same,Potency,[7],inactive
same,Potency,[17],inactive
same,Potency,[9],inactive
same,Potency,[10],inactive
same,Potency,[11],inactive
same,Potency,[12],inactive
same,Potency,[19],inactive
same,Potency,[14],inactive
